We go through twelve compounds from PubChem BioAssay (NCATS).

The structures appear in SMILES notation. Results filed as inconclusive are left out. Active and inactive are the calls of the source. Unless noted, calls follow the shape of the dose curve; as a rule, active = well fitted curve in the direction sought with a large enough effect; inconclusive = small, poorly fitted or top-dose-only effect, or another doubt; inactive = no such curve, though single readings can be large; an effect the other way counts as inactive or inconclusive.

Experiment [1] concerns the target Retinoic acid receptor RXR-alpha (Homo sapiens) (UniProt P19793). Briefly: qHTS assay for small molecule antagonists of retinoid X receptor alpha signaling (AID 588546; active = well fitted inhibition curve with a large enough effect in the signal ratio, with a control signal flat, not every such curve was filed as active; the % refers to the signal ratio; also: % is scaled to controls: 0 for no effect and ±100 for the full control effect). The settings on record: HEK293T RXRa-UAS-bla, beta-lactamase ratio, antagonist mode. An outline of the steps: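 Beta-lactamase reporter inhibition, read as CCF4 fluorescence ratio (ex 405, em 460/530 nm) after 2 h at RT. HEK293T UAS-bla cells, 2500/well, were stimulated with 9-cis-RA at 500 or 100 nM final alongside test compound for 18 h at 37 C.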
On the technique in general: qHTS replaces the single test concentration by a dilution series.

The target of experiment [2] is Luciferin 4-monooxygenase (Photinus pyralis) (UniProt P08659). In words: Biochemical firefly luciferase enzyme assay for NPC (AID 624030).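 Also: purified P. pyralis luciferase at 10 nM with luciferin and ATP substrate; 0% = DMSO and -100% = full luciferase inhibition by PTC124 control; nearly all actives have a fitted effect of over 70% in size.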 Summed up: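 Direct inhibition of firefly luciferase enzyme (10 nM final, 50 mM Tris Acetate) assessed by luminescence within 5 minutes. Percent activity scaled between DMSO and PTC124 positive control, with concentration-effect curves classified by fit quality and response.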

Experiment [3] in a line: S16 Schwann cell viability assay (CellTiter-Glo assay) (AID 624031).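 Also: native untransfected S16 rat Schwann cells; cellular ATP luminescence as a viability measure; plate controls were DMSO-treated cells for no effect and cell-free wells for full effect; nearly all actives have a fitted effect of over 70% in size.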 An outline of the steps: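 Following overnight culture in 10% FBS DMEM, parental S16 rat Schwann cells are dosed for 24 h at 37 °C. Viability is read as CellTiter-Glo luminescence and expressed as % activity relative to DMSO (0%) and no-cell wells.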
Experiment [4] is described as follows: S16 Schwann cell PMP22 intronic element firefly luciferase assay (AID 624032).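 Also: plate controls were DMSO for no effect and PTC124 positive control mean for full effect; nearly all actives have a fitted effect of over 30% in size.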 An outline of the steps:
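Luciferase reporter of PMP22 intronic-element expression in stably transfected S16 rat Schwann cells, read by ONE-Glo luminescence after 24 h compound exposure at 37 C. Activity scaled between DMSO (0%) and positive-control PTC124; concentration-effect curves quality-classified.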

Experiment [5] has as its target Glutaminase kidney isoform, mitochondrial (Homo sapiens) (UniProt O94925). In words: qHTS for Inhibitors of Glutaminase (GLS): LOPAC Validation (AID 624146).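 Also: glutamate product detected by oxidase and peroxidase coupled Amplex red fluorescence gain; % is scaled to controls: 0 for no effect and ±100 for the full control effect; nearly all actives have a fitted effect of over 60% in size.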 Summed up:
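Assay buffer: 45 mM KH2PO4 pH 8.2, 0.02% Tween-20. hKGA acts on L-glutamine (1 mM solution added); product glutamate is reported by an oxidase/peroxidase Amplex Red coupling, with fluorescence taken at baseline and 30 min.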

The nature of experiment [6]: qHTS of Trypanosoma Brucei Inhibitors: LOPAC Validation (AID 624147). Also: 0% is about no effect. An outline of the steps:
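Glycolytic pyruvate kinase of T. brucei was incubated with substrate, test compound and 130 uM ADP for 45 minutes at room temperature. Luminescent Kinase-Glo Plus signal was measured after 10 minutes.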

Experiment [7] concerns the target Glucagon-like peptide 1 receptor (Homo sapiens) (UniProt P43220). Briefly: qHTS of GLP-1 Receptor Agonists: LOPAC Validation (AID 624148).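 Also: luminescence from a luciferase reporter switched on by cAMP; 0% is about no effect; higher luminescence signal means agonism.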 An outline of the steps:
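Agonism scored as increased luciferase luminescence driven by cAMP in HEK293 clones carrying GLP-1R. Cells settled 12 hours, received compound for 4-6 hr at 37 deg C, 5% CO2, and were read after 12 min detection reagent at RT.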

Experiment [8] in a line: qHTS of Nrf2 Activators: LOPAC Validation (AID 624149). Also: 0% is about no effect. An outline of the steps: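 Cells (AREc32_Fluc) are plated at 1000 per well in OPTI-MEM containing 5% FBS and left overnight. Compounds are pinned in and incubated 24 hr at 37 deg C, and firefly luciferase is detected with Steady-Glo.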
The nature of experiment [9]: HTS Assay for Allosteric Antagonists of the Human D2 Dopamine Receptor: Hit Validation in HTRF (AID 624455).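 Also: stable D1 dopamine receptor cell line scored for blocking the D1 response; % is scaled to controls: 0 for no effect and ±100 for the full control effect.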 Summed up: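 Inhibition of the D1-mediated response is measured by HTRF in cells that stably express the D1 dopamine receptor. Compounds reaching this step are hits from calcium-flux antagonism testing at EC80 dopamine in inducible Hek293 Trex D2 cells.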
In general terms: TR-FRET usually uses a lanthanide donor and a delayed reading to cut background.

The nature of experiment [10]: qHTS assay for small molecule agonists of the antioxidant response element (ARE) signaling pathway (AID 651741; active = well fitted activation curve with a large enough effect in the signal ratio; the % refers to the signal ratio; also: % of control where 0% means no effect). Summed up: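 Beta-lactamase reporter under ARE control in HepG2 cells, 2,000 per well, was induced by 16 h compound treatment at 37 C. Read-out was fluorescence from LiveBLAzer B/G FRET substrate after 2 h at room temperature.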
Experiment [11] deals with Thyroid hormone receptor beta (Homo sapiens) (UniProt P10828). Briefly: qHTS assay for small molecule antagonists of thyroid hormone receptor beta signaling (AID 588547; active = well fitted inhibition curve with a large enough effect in the signal ratio, with a control signal flat, not every such curve was filed as active; the % refers to the signal ratio;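 also: cells stimulated with 0.4 nM T3 agonist during compound exposure; % is scaled to controls: 0 for no effect and ±100 for the full control effect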). The following applies: TR-UAS-bla HEK293, beta-lactamase ratio, antagonist mode, 18 h. An outline of the steps: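 Inhibition of T3-driven (0.4nM final) beta-lactamase reporter activity was measured over 0.59 nM to 92 uM compound after 18 h at 37 C. The cells were GripTite HEK293 TR-UAS-bla in charcoal/dextran-stripped serum, with CCF4 ratio read-out and IC50 from Hill fits.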

Experiment [12] can be described thus: S16 Schwann cell PMP22 intronic element beta-lactamase assay (AID 624044; calls by dose curve;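 also: 0% = DMSO and -100% = potassium clavulanate positive control; nearly all actives have a fitted effect of over 15% in size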). Summed up: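 Beta-lactamase reporter under a PMP22 intronic regulatory element in stable S16 rat Schwann cells; 24 h compound exposure. 460 nm blue signal normalized between DMSO (0%) and potassium clavulanate, with 535 nm FRET tracking viability; curves classed by r2 and response.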

The target of experiment [13] is Voltage-gated inwardly rectifying potassium channel KCNH2 (Homo sapiens) (UniProt Q12809). Briefly: qHTS Assay for Small Molecule Inhibitors of the Human hERG Channel Activity (AID 588834).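 Also: top concentration of the series differs between compounds; % is scaled to controls: 0 for no effect and ±100 for the full control effect; lower thallium flux fluorescence means stronger hERG block; nearly all actives have a fitted effect of over 50% in size.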 An outline of the steps: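 In hERG-transduced U2OS cells, dye-loaded for 1 hr at room temperature in dark, test compounds incubated 10 min at 37 °C before thallium stimulation. AC50 values derived by Hill modelling of concentration-response.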

Experiment [14] can be described thus: Cytotoxicity counterscreen for NFkB agonists and antagonists (AID 624476). Also: potency is read from the fitted curve at half-maximal effect.
The nature of experiment [15]: qHTS Assay for Identification of Small Molecule Agonists for NFkB Signaling Pathway. (AID 624478).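 Also: compounds tested together with TNF alpha at its EC50 of 10 pM; 0% is about no effect.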 Summed up:
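Activators were sought in reporter cells stimulated at the TNF alpha EC50 (10 pM final). Compound and cytokine were co-incubated 5 hours at 37 C before beta-lactamase substrate detection by dual-emission fluorescence.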

A short description of experiment [16]: qHTS Assay for Identification of Small Molecule Antagonists for NFkB Signaling Pathway. (AID 624479; calls by dose curve;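 also: pathway stimulated with TNF alpha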; also: potency is read from the fitted curve at half-maximal effect).
Experiment [17] is described as follows: Cell Proliferation Assay against the TMD8 Cell Line (AID 651645).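 Also: cells exposed to compound for 48 h before reading.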 The following applies: TMD8 DLBCL cell line proliferation/viability; at 46.1 µM (top of the series) unless noted. Summed up: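 TMD8 ABC DLBCL cells, 500 per well in phenol red-free RPMI with 5% FBS, were treated with compound by pin transfer and incubated 48 hours at 37C, 5% CO2. Viability was read by CellTiter-Glo luminescence, normalised to DMSO (100%) and 9.2 uM bortezomib (0%).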

A short description of experiment [18]: Cell Proliferation Assay against the HBL1 Cell Line (AID 651646).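 Also: cells exposed to compound for 48 h before reading.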 The following applies: HBL1 DLBCL cells; at 46.1 µM (top of the series) unless noted. An outline of the steps: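 CellTiter-Glo luminescence after 48 h compound exposure at 37C gives percent activity, with DMSO as 100% and 9.2 uM bortezomib final as 0%. Cells: 500 log-phase HBL1 per well, RPMI plus 5% FBS.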

Experiment [19] is described as follows: Cell Proliferation Assay against the TMD8 Cell Line (Caspase readout at 8 hrs) (AID 651713).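 Also: 0% = DMSO and 100% = 9.2 µM bortezomib caspase signal.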 Summed up: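 Caspase 3/7 activation in ABC DLBCL TMD8 cells is measured by luminescence after an 8 h compound exposure at 37C. Relative light units are scaled between DMSO (0%) and 9.2 uM final bortezomib (100%).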

Chain of Glutaminase kidney isoform, mitochondrial (Homo sapiens) (O94925 whole entry, looked up, canonical isoform): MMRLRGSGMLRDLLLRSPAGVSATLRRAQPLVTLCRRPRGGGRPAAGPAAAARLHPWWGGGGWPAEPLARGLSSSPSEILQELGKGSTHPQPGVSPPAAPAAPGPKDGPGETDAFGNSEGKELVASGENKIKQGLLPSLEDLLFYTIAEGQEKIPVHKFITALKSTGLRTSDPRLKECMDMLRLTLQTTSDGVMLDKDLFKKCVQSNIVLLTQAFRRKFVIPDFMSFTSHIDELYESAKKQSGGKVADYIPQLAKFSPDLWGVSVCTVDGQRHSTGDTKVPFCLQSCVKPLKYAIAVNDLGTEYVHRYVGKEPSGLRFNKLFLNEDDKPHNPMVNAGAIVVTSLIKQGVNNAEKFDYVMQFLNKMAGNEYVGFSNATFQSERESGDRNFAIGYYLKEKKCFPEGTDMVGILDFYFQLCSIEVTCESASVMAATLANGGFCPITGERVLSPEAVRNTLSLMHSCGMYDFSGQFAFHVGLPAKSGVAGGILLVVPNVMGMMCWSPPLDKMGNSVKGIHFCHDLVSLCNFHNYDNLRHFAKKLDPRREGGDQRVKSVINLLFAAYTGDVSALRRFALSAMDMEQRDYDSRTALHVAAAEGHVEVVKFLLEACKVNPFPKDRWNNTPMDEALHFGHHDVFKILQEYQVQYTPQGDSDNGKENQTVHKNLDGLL
Chain of Luciferin 4-monooxygenase (Photinus pyralis) (P08659 whole entry, looked up): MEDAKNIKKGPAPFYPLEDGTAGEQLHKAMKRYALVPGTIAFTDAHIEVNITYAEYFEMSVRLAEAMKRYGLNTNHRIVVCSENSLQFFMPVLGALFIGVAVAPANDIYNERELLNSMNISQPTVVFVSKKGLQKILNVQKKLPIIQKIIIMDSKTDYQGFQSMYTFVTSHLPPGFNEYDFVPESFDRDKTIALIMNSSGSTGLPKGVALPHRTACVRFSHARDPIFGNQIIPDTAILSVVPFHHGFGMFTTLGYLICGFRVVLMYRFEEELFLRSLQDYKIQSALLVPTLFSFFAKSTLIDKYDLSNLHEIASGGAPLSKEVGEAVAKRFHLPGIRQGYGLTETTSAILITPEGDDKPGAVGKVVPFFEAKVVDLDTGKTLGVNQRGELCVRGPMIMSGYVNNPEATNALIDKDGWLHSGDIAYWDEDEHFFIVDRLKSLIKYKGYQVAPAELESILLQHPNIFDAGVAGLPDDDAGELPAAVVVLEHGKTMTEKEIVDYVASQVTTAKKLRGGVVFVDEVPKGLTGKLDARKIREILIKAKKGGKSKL
Chain of Glucagon-like peptide 1 receptor (Homo sapiens) (P43220 whole entry, looked up): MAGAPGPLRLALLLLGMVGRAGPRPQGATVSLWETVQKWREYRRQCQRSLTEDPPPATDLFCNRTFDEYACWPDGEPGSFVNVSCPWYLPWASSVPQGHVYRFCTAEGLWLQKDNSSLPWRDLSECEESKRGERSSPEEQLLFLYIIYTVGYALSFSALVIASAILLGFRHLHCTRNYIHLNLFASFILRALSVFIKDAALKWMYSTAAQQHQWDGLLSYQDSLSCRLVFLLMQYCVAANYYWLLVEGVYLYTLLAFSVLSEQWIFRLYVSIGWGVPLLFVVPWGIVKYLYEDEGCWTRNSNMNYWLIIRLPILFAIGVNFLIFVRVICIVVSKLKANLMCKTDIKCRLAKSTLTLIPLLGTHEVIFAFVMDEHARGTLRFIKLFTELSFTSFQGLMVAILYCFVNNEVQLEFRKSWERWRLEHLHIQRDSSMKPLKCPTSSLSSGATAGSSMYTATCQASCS
Chain of Retinoic acid receptor RXR-alpha (Homo sapiens) (P19793 whole entry, looked up): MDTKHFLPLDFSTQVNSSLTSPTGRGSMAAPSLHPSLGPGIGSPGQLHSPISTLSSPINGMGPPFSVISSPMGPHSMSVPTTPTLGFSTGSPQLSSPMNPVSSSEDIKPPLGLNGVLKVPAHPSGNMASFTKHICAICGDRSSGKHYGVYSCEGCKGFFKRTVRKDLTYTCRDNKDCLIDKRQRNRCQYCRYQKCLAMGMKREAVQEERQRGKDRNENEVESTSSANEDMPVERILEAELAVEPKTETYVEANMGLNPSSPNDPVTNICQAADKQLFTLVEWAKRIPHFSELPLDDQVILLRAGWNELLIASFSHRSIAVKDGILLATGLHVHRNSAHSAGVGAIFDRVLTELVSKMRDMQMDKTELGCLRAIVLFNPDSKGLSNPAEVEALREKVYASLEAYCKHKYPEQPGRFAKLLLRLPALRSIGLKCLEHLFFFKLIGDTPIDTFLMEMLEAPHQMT
Chain of Voltage-gated inwardly rectifying potassium channel KCNH2 (Homo sapiens) (Q12809 whole entry, looked up): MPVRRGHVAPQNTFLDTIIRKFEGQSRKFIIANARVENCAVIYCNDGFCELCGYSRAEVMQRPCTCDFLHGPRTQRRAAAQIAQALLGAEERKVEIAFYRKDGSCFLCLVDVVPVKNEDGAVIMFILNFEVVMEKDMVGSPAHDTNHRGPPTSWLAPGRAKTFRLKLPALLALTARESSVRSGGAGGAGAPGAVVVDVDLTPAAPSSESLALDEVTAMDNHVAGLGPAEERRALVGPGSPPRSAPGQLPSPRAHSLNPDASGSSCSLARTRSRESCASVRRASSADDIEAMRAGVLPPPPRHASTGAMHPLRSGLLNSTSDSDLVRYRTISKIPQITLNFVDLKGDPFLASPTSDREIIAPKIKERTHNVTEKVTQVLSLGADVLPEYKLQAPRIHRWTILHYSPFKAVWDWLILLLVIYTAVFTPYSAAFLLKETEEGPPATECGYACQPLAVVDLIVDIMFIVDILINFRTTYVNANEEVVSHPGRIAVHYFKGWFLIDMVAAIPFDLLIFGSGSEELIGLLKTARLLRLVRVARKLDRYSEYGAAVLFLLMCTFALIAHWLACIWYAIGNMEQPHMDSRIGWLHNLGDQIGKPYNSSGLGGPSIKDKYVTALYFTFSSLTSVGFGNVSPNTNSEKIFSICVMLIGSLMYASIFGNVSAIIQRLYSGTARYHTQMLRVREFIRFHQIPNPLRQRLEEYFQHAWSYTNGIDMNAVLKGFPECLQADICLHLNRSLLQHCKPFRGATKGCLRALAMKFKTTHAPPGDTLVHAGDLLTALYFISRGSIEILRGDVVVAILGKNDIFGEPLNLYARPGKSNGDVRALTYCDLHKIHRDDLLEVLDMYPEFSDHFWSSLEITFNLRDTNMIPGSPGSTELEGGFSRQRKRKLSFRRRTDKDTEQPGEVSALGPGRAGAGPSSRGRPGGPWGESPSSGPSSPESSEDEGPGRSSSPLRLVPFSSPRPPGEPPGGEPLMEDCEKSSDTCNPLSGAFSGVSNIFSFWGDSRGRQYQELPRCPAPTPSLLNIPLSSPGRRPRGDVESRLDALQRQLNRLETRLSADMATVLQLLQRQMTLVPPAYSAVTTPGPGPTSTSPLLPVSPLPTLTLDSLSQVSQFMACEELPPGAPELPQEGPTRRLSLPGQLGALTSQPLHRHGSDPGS
Chain of Thyroid hormone receptor beta (Homo sapiens) (P10828 whole entry, looked up): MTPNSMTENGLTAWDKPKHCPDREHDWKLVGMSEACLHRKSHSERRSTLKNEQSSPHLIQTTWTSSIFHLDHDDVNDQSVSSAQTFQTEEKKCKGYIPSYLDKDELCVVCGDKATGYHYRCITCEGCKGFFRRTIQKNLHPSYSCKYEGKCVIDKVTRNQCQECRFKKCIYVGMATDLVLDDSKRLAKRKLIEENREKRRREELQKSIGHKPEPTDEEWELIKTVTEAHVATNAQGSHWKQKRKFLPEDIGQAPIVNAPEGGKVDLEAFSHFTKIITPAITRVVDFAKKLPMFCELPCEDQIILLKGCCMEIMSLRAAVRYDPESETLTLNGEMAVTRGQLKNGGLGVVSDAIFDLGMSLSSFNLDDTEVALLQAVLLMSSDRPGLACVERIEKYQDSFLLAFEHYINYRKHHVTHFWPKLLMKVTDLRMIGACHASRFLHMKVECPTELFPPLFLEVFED

Consider `Cc1ccccc1C(OCCN(C)C)c1ccccc1` (centres undefined), for which the max response in experiment [1] is -11.6% (inactive). Moreover, the Potency entry in experiment [2], in experiment [3], in [4], in [9] and in [10] was “inactive” in each case. For the same compound, the result in experiment [5], in experiment [6], in experiment [7] and in experiment [8] was inactive.
`Clc1cccc(Cl)c1NC1=NCCN1`: the Potency entry in experiment [2], in [3], in [4] and in experiment [9] was “inactive” each time. Moreover, the call in experiment [5], in experiment [6], in experiment [7] and in [8] was inactive.
Turning to `Nc1nc2c(ncn2COCCO)c(=O)[nH]1`, the Potency result in [2], in experiment [3], in experiment [4] and in experiment [9] was “inactive” in each case. The compound was called inactive in experiment [5], in [6], in experiment [7] and in [8].
For the compound `O=C1CCC(N2C(=O)c3ccccc3C2=O)C(=O)N1` (centres undefined), the max response in [1] was -2.36% (inactive). Moreover, the activity change % (negative = inhibition) in experiment [11] is 4.95% (inactive). Further, the Potency entry in experiment [2], in experiment [3], in [4], in [9] and in experiment [10] was “inactive” throughout. Besides, the compound was called inactive in experiment [12], in experiment [5], in experiment [6], in experiment [7] and in experiment [8].
On to `CC(C[N+](C)(C)C)OC(N)=O` (centres undefined), for which the Potency entry in experiment [13], in experiment [2], in experiment [3], in [4] and in [9] was “inactive” in each case. In addition, the compound was called inactive in experiment [5], in [6], in experiment [7] and in experiment [8].
Regarding `NCCCC(N)(C(=O)O)C(F)F` (centres undefined), the Potency result in [2], in [3], in experiment [4] and in experiment [9] was “inactive” each time. For the same compound, the compound was classed as inactive in experiment [12], in experiment [5], in [6], in experiment [7] and in experiment [8].
In the case of `CC1(C)Cc2c(-c3ccccc3)c(-c3ccc(Cl)cc3)c(CC(=O)O)n2C1`, the Potency in experiment [14] was 20.9 µM (active); in experiment [16], 21.1 µM (active). In addition, the call in experiment [15] was inactive.
Take `CCCc1nn(C)c2c(=O)[nH]c(-c3cc(S(=O)(=O)N4CCN(C)CC4)ccc3OCC)nc12`: the Potency result in experiment [2], in [3], in experiment [14], in experiment [16] and in [19] was “inactive” each time. Further, the compound was called inactive in experiment [12] and in experiment [15]. Also, in experiment [17], the viability (% of control) amounted to 102%. In experiment [18], the viability, percent of control came to 106%.
`COc1ccc(-c2ccc3c(N4CCOCC4)nc(N4C[C@@H](C)O[C@@H](C)C4)nc3n2)cc1CO`: the Potency result in [14] and in [16] was “inactive” throughout. The outcome in [15] was inactive. In [17], the viability (% of control) is 29.5%. For the same compound, the viability, percent of control in experiment [18] was 57.7%.
For the compound `Nc1ncnc2nc(-c3ccc(N4CCOCC4)nc3)cc(-c3cccc(Br)c3)c12`, the call in experiment [5], in experiment [6] and in experiment [15] was inactive. Also, the Potency entry in experiment [9] and in [14] was “inactive” in each case. Moreover, in experiment [17], the viability (% of control) worked out at 74.7%.
For `Cc1cccc(-c2[nH]c(C(C)(C)C)nc2-c2ccc3nccnc3c2)n1`, the compound was classed as inactive in experiment [5], in experiment [6], in experiment [7], in experiment [8] and in experiment [15]. In addition, the Potency entry in experiment [9], in experiment [14], in [16] and in [19] was “inactive” throughout. The viability (% of control) in experiment [17] was 34%. Also, the viability, percent of control in [18] was found to be 100%.
With `CCc1ccc(CCOc2ccc(CC3SC(=O)NC3=O)cc2)nc1` (centres undefined), the Potency result in [3], in [4], in experiment [14] and in [19] was “inactive” throughout. Also, the compound was classed as inactive in experiment [12] and in experiment [15]. In addition, the Potency in experiment [16] was 16.8 µM (active). For the same compound, in [17], the viability (% of control) was determined as 79.6%. In addition, the viability, percent of control in experiment [18] turned out to be 77.7%.
